# Assay results from publication PMC4336329 (PLoS ONE, 2015).
# In all, about 310,000 compounds went through this assay and about 14,000 (4.5%) showed an effect of 50% or more. Effects have a minus sign here. Many of the other results were omitted from the sample, so strong results are more common in it than they were.
# Target: human ether-à-go-go-related gene (hERG) potassium channel (human, UniProt Q12809)
# Test: primary screen, population patch clamp on CHO cells stably expressing hERG; higher = less effect of the substance
# 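Also: peak tail current of the secondary pulse compared with the same well before compound.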
# human ether-à-go-go-related gene (hERG) potassium channel, sequence (Q12809 whole entry, looked up): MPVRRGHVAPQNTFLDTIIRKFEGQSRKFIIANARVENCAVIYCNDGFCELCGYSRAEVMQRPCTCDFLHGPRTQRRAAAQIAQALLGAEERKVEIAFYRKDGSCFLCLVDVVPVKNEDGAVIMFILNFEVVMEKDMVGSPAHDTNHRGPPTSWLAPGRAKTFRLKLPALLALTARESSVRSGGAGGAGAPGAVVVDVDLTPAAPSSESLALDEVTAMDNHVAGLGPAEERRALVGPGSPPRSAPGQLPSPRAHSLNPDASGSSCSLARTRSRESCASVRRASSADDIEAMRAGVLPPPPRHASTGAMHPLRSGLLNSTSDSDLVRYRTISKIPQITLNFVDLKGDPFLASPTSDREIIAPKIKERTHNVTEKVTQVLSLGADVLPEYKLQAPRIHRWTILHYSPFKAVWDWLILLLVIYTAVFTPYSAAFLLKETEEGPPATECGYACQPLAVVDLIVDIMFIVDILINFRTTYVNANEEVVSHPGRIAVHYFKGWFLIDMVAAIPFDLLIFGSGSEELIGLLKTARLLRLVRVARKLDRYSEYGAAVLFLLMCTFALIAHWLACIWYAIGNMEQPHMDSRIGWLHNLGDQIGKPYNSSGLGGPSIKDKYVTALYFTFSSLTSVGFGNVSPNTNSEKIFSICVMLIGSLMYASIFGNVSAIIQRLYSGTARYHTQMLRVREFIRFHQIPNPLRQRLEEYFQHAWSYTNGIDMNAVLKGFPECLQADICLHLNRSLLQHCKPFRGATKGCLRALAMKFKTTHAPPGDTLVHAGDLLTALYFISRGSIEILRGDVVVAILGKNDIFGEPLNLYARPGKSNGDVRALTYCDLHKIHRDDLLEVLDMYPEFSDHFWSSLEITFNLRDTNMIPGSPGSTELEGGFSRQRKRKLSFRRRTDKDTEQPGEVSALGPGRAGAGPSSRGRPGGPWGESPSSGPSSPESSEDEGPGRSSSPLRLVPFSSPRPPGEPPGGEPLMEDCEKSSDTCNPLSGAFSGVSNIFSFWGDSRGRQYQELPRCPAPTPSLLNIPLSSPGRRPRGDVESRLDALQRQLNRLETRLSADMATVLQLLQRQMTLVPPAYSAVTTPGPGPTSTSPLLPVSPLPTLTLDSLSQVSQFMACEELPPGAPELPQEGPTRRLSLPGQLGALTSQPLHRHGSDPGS
row,SMILES,"hERG current change (%, negative = inhibition) at 10uM"
1,O=C(c1cn(-c2ccccc2)nc1-c1cccnc1)N1CCN(S(=O)(=O)c2ccccc2F)CC1,-70.5%
2,COc1ccc(C(=O)C2CCN(C(=O)c3ccc(F)cc3)CC2)cc1,-28.5%
3,CCOc1ccc2nc(N(CCCN(C)C)C(=O)c3ccc4c(c3)CCCC4)sc2c1.Cl,-14.1%
4,CSc1ccc(CN2CCCCCC2)cc1,-35%
5,Cc1cc(-c2nn(-c3ccccc3F)cc2CNCCc2cnc[nH]2)c(C)s1,-53.6%
6,O=C(NCC1CC1)c1onc(CSc2nc3ccccc3[nH]2)c1C(=O)NCC1CC1,-69.8%
7,Cc1cccc(C(=O)NCCN(C)C)c1.Cl,8.43%
8,Cc1ccc(S(=O)(=O)N(CC(=O)NCCSCc2ccco2)c2ccc(F)cc2)cc1,-28.3%
9,Cc1ccc(S(=O)(=O)N(CC(=O)NCc2ccco2)Cc2ccc(F)cc2)cc1,-67.1%
10,O=C(NCCCO)/C(=C/c1ccc(-c2cccc([N+](=O)[O-])c2)o1)NC(=O)c1ccccc1,-31.5%
11,CCCCC(CC)C(=O)Nc1cc(C(=O)NCCC)ccc1N1CCC2(CC1)CC(c1ccccc1)=NO2 (centres unmarked),-64.6%
12,COc1ccc(C(=S)N2CCCC2)cc1OC,2.36%
13,COCCc1ncc(CN2CCCC(C(=O)Nc3cccc(-c4cccc(C)c4)c3)C2)cn1 (centres unmarked),-56.6%
14,CC1(C)CC(=O)C=C(NC2=CC3OC(c4ccccc4)OCC3OC2=O)C1 (centres unmarked),-0.196%
15,Br.CC(C)(C)C(=O)Cn1c(=N)n(Cc2ccccc2)c2ccccc21,-48.2%
16,COc1ccc(OCCn2ccnc2C)cc1.O=C(O)C(=O)O,-0.197%
17,COc1ccc(OC)c(N2C(=O)NC(=O)C(CCc3ccncc3)(CCc3ccncc3)C2=O)c1,-41.2%
18,Nc1cc(N)nc(SCC(=O)N2CCN(C(=O)c3ccco3)CC2)n1,0.783%
19,CC(C)CNC(=O)C1CCN(S(=O)(=O)c2ccc(-n3cnnn3)cc2)CC1,-55.3%
20,CCC1CCCCN1CCCNC(=O)Cn1c(=O)c2cccn2c2cccnc21 (centres unmarked),12.1%
21,COc1ccccc1CN1CCN(Cc2cc(OC)c(OC)cc2OC)CC1.O=C(O)C(=O)O,-11.2%
22,O=P1(Nn2cnnc2)C=C(c2ccccc2)OC(c2ccccc2)=C1,-20.8%
23,COCCOC1CCN(C(=O)c2cc(COc3ccc(-n4cncn4)cc3)on2)CC1,-22.8%

row,SMILES,"hERG current change (%, negative = inhibition) at 10uM"
1,N=c1c2c3c(sc2ncn1N)CCCCC3,-12.6%
2,CCNC(=S)N/N=C/c1c(Cl)cccc1Cl,18.1%
3,Cc1ccc(OCc2nnc(NC(=O)c3ccco3)s2)cc1,6.86%
4,COc1cccc(C2CC(c3ccccc3)Nc3nc(N)nn32)c1 (centres unmarked),-7.93%
5,O=C(CSc1ccc2nnc(-c3ccc(F)cc3)n2n1)N1CCCc2ccccc21,-16%
6,CCOCCCN1CN(Cc2ccco2)CNC1=S,7.86%
7,Cc1ccc(N2CC(C(=O)N3CCCCCC3)CC2=O)cc1 (centres unmarked),11.5%
8,N#Cc1ccccc1CSc1nc(N2CCCCC2)nc(N2CCCCC2)n1,5.79%
9,Cc1cccc(C(=O)NNS(=O)(=O)c2ccccc2[N+](=O)[O-])c1,1.16%
10,CCOC(=O)c1cc2sc(C)cc2n1CC(=O)N1CCN(C(=O)c2ccco2)CC1,-8.61%
11,COc1cccc(NC(=O)c2c(F)cccc2F)c1,-6.78%
12,COc1ccccc1CNC(=O)[C@H](Cc1c[nH]c2ccccc12)NC(=O)[C@@H]1Cc2ccccc2CN1,-16.5%
13,Cc1c(NC(=O)CSc2nnc(N)s2)c(=O)n(-c2ccccc2)n1C,-10.4%
14,CC(Oc1ccccc1)C(=O)N1CCN(c2ccc(N3CCCCC3)nn2)CC1 (centres unmarked),-28.5%
15,Cc1sc2ncnc(N3CCC(C(=O)Nc4ccccc4C(C)(C)C)CC3)c2c1C,-15.2%
16,Cn1cc(CN2CCN(CCc3ccccc3)C(CCO)C2)cn1 (centres unmarked),4.52%
17,Cc1cc(=O)oc2cc(OCC(O)CN3CCc4ccccc4C3)ccc12 (centres unmarked),-31.7%
18,CSc1ccc(S(=O)(=O)N2CCC(C(=O)N3CCOCC3)CC2)cc1,2.57%
19,Cc1cc(C)n2c(Br)c(CSc3nc4ccccc4o3)nc2n1,-63.9%
20,CC(=O)N1CCc2c(sc(NC(=O)C3CCN(S(=O)(=O)c4cccs4)CC3)c2C(N)=O)C1,-29.4%
21,O=C(CN1CCN(c2ccc(Cl)cc2)CC1)Nc1ccc(F)c(F)c1,-18.7%
22,O=C(c1cccc(NS(=O)(=O)c2cccc([N+](=O)[O-])c2)c1)N1CCOCC1,24.3%
23,CN(C)CCCN(C(=O)c1ccc(S(=O)(=O)N2CCCC2)cc1)c1nc2ccc(Br)cc2s1.Cl,-47.9%

row,SMILES,"hERG current change (%, negative = inhibition) at 10uM"
1,O=C(Nc1ccc(Oc2ccccc2)cc1)C1CCN(c2c3c(nc4ncnn24)CCC3)CC1,-55.6%
2,COc1ccc(C(=O)NC2CCN(C(=S)Nc3cccc(C)c3C)CC2)cc1,0.204%
3,CCOC(=O)N1CCN(c2c(-c3ccccc3)c3cc(Cl)ccc3[nH]c2=O)CC1,-11.4%
4,Cc1cc(NC(=O)CSc2nc(-c3ccc(Br)cc3)nc3c2c(=O)n(C)c(=O)n3C)no1,-8.93%
5,O=[N+]([O-])c1ccc(CSc2nc3ncc(Br)cc3[nH]2)cc1,6.04%
6,CCN(CC)c1ccc(/C=C2\NC(=O)NC2=O)cc1,19.5%
7,Cc1cccc(C)c1NC(=O)CN(C)S(=O)(=O)c1ccc(-c2ccc(=O)[nH]n2)s1,-51.7%
8,COC(=O)CCC(=O)N1CCCC(N2CCN(c3ccc(OC)cc3)CC2)C1 (centres unmarked),-1.47%
9,COc1ccc(CC(=O)N2N=C(C)CC2(O)c2cccnc2)cc1OC (centres unmarked),-17%
10,Cc1cc(NC(=O)C(C)SCC(=O)OCc2ccc(Cl)cc2Cl)no1 (centres unmarked),1.04%
11,O=C(Cn1c(=O)n2ncnc2c2c3c(sc21)CCCC3)c1ccccc1,-20.1%
12,CCC(=O)NC(C)C(c1cccs1)N1CCN(Cc2ccccc2)CC1 (centres unmarked),-11.6%
13,CCc1c(C)[nH]c2c1C(=O)C(CN1CCOCC1)CC2.Cl (centres unmarked),-7.67%
14,Cc1ccc2c(c1)c1nc3ccccc3nc1n2C,21.3%
15,CC(=O)Nc1nc2ccc(S(=O)(=O)N3CCCCC3)cc2s1,11.4%
16,CC(C)OC(=O)/C(C#N)=C\c1cccnc1,26.3%
17,Cc1cc(SCC(=O)N2CCN(C(=O)c3ccco3)CC2)c(C)cc1Br,-62.3%
18,Cc1ccc2nc(SCC(=O)N3CCN(C(=O)c4ccco4)CC3)[nH]c2c1,-35.3%
19,Cc1ccc(NC(=O)CN2CCN(CCN=CC3=C(O)CC(c4ccccc4)CC3=O)CC2)cc1 (centres unmarked),-67.4%
20,CCc1nnc(NC(=O)CN2CCN(c3ccccc3F)CC2)s1.Cl,-12.9%
21,O=C(Nc1ccccc1N1CCN(C(=O)c2ccccc2)CC1)c1ccc(Br)o1,-63.5%
22,CC(C)C(=O)c1cn(CC(=O)NCc2ccc3c(c2)OCO3)c2ccccc12,16%
23,O=C(Nc1cccc(-c2nnn(CC(=O)N3CCc4ccccc4C3)n2)c1)C1CCC1,2.59%

row,SMILES,"hERG current change (%, negative = inhibition) at 10uM"
1,CC(=O)Oc1ccc2oc(-c3ccccc3)c(C(N)=O)c2c1,-14.1%
2,C=CCOC(=O)/C(=C\c1cccc2ccccc12)NC(=O)c1ccccc1,-9.44%
3,Cc1ccc(C(=O)NCCc2nc3ccccc3[nH]2)cc1[N+](=O)[O-],-31.8%
4,COc1ccc(S(=O)(=O)N2CCC(C(=O)NCCC(=O)NCc3cccc(OC)c3)CC2)cc1,-4.05%
5,O=C(Nc1cccc2oc(=O)ccc12)c1ccc([N+](=O)[O-])cc1[N+](=O)[O-],-59.9%
6,CC(C)(C)c1ccc(/C=C2/SC(N3CCCC3)=NC2=O)cc1,-51.1%
7,CC(=O)Nc1sc(C)c(C)c1C(=O)OCC(=O)N(CC(C)C)c1c(N)n(Cc2ccccc2)c(=O)[nH]c1=O,-1.37%
8,Cc1ccc(OCC(O)CN2CCOCC2)cc1 (centres unmarked),8.2%
9,CN(NC(=O)c1ccco1)c1nc2ccccc2nc1C(F)(F)F,0.871%
10,Cc1ccc2c(c1)C1CN(C)CCC1N2C(=O)CCCN1C(=O)c2cccc3cccc(c23)C1=O (centres unmarked),-57.4%
11,CCN(CC)S(=O)(=O)c1ccc(-c2nnc(SCC(C)=O)o2)cc1,-8.48%
12,CCOc1ccccc1OCCOCCN1CCN(Cc2ccccc2)CC1.O=C(O)C(=O)O,-48.5%
13,Cc1ccc(-c2csc(NC(=O)CN3CCC(C(N)=O)CC3)n2)cc1,8.38%
14,COc1ccc(CNC(=O)CNC(C)c2ccc(F)cc2)cc1.O=C(O)C(=O)O (centres unmarked),5.06%
15,CCOC(=O)c1ccc(NC(=S)N2CCC(O)CC2)cc1,18%
16,O=C(c1ccc(-c2ccccc2)cc1)C1CCCN(Cc2ccncc2)C1 (centres unmarked),-62.6%
17,CC1CCN(C(=O)CN2C(=O)c3cccc4cccc(c34)C2=O)CC1,2.37%
18,CC(NCC#Cc1ccccc1)C(O)c1ccccc1.Cl (centres unmarked),-1.67%
19,CCc1noc(C)c1C(=O)Nc1ccc(F)c(F)c1,-15.4%
20,COc1ccc(C2c3c(ncn(CCCN4CCOCC4)c3=N)Oc3ccc4ccccc4c32)cc1OC (centres unmarked),-51.3%
21,O=C(NCc1ccco1)c1cccn2c(=O)c3c4c(sc3nc12)CCCC4,13.6%
22,O=C(c1ccc2c(c1)OCO2)N1CCN(c2ccccc2)CC1,-10.9%
23,CC(/C=N/NC(=O)c1nnn(-c2nonc2N)c1C(C)C)=C\c1ccco1,8.07%
